High-throughput results (PubChem)
Many of the other results were omitted from the sample, so hits are more common in it than they were.
Tgondii IFNg: T. gondii growth inhibition with IFN-gamma, primary screen, cell-based; Toxoplasma gondii growth in IFN-gamma-treated host cells; active compounds read low; activity change, negative = inhibition, % (concentration not given with the values); 69,000 compounds, 3.8% hits; in the data active means activity change below about -70%, passing the limit was not always enough;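 further: host cells are HeLa cells infected with Toxoplasma gondii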
An asterisk follows results filed as active; ! = not active in a repeat.

Results for CCc1noc(CN(CC)C(=O)c2sc(C(C)C)nc2C)n1 ?
Tgondii IFNg: -34

Results for CN(C)CC(=O)N1CCCCC1CCc1ccccn1 (stereo not given) ?
Tgondii IFNg: 24

How did CC(=O)N1CCC(N2CCCC2c2nc(-c3ccncc3)no2)CC1 (stereo not given) do in these assays?
Tgondii IFNg: -4

Results for COCCN(Cc1cccs1)C(=O)c1c(C)nc2ncccn12 ?
Tgondii IFNg: -8

Results for COc1ccc(-c2nc(C)c(CCNC(=O)c3ccc(Cl)cc3)s2)cc1 ?
Tgondii IFNg: 314

What do the screens show for `COc1ccc(-c2nc(CNS(=O)(=O)c3ccc(C(C)C)cc3)c(C)o2)cc1`?
Tgondii IFNg: -75*

Results for Cc1oc(-c2cccc(Cl)c2)nc1CN1CCN(C(=O)Nc2ccccc2)CC1 ?
Tgondii IFNg: -5

Results for N#Cc1ccc(-c2ccc3c(c2)[C@@H]2[C@@H](CCN2C(=O)C2CCCCC2)[C@@H](CO)N3)cc1 ?
Tgondii IFNg: -63

How did CCN1C(=O)CCc2cc(C(=O)N3CCCCC3)ccc21 do in these assays?
Tgondii IFNg: 18

What do the screens show for `O=C(CCc1c[nH]c2ccccc12)N1CCc2c(cc(-c3cccc(Cl)c3)c(=O)n2CC2CC2)C1`?
Tgondii IFNg: -13

Results for CS(=O)(=O)NC1CCOC2(CCN(Cc3cccs3)CC2)C1 (stereo not given) ?
Tgondii IFNg: 1

How did CCCCCc1ccc(-c2ccc(SC(F)F)nn2)cc1 do in these assays?
Tgondii IFNg: 64

How did Cc1c(-c2ccccc2)[nH]c2c(CNc3nccc(N)n3)cc(Cl)cc12 do in these assays?
Tgondii IFNg: -37

How did c1ccc2c(c1)CC1(CCCCC1)n1nnnc1-2 do in these assays?
Tgondii IFNg: 28

How did O=c1cc(-c2ccc(O)cc2)oc2ccc(O)cc12 do in these assays?
Tgondii IFNg: -87*

Results for CN(C)C1CCN(C(=O)C2=NOC3(CCN(Cc4ccc(Cl)c(F)c4)C3)C2)CC1 (stereo not given) ?
Tgondii IFNg: -8

How did Clc1ccccc1C(c1ccccc1)(c1ccccc1)n1ccnc1 do in these assays?
Tgondii IFNg: -83*!

Results for COCC(=O)N1CCc2ncnc(Nc3ccc(C)cc3)c2CC1 ?
Tgondii IFNg: -65

What do the screens show for `CN1[C@H]2CC[C@@H]1CN(C(=O)c1ccc(-n3cnnc3)cc1)CC2`?
Tgondii IFNg: 3

Results for CCc1cccc(NC(=O)Cn2ncc3c(N4CCN(c5ccccc5)CC4)ncnc32)c1 ?
Tgondii IFNg: -82*

How did COc1ccc(-c2cc(C)nc(C3CCNCC3)n2)cc1 do in these assays?
Tgondii IFNg: -40

What do the screens show for `C[C@]12CCC3c4ccc(OC(=O)c5ccccc5)cc4CCC3C1CC[C@@H]2O` (stereo not given in full)?
Tgondii IFNg: -87*

Results for Cc1coc2c1C(=O)C(=O)c1c-2ccc2c(C)cccc12 ?
Tgondii IFNg: -72*

How did COc1cc(NC(C)CCCN)c2ncccc2c1 (stereo not given) do in these assays?
Tgondii IFNg: 28

What do the screens show for `OCc1cc(-c2ccc(-c3ccn[nH]3)cc2)ccn1`?
Tgondii IFNg: 58

How did CCn1c(C2CCN(C(=O)c3cccc(F)c3OC)CC2)n[nH]c1=O do in these assays?
Tgondii IFNg: 9

What do the screens show for `Cc1ccccc1-c1nc(CN(C)S(=O)(=O)c2ccc(Cl)cc2)c(C)o1`?
Tgondii IFNg: 16

How did O=C1COC2(CCN(C(=O)c3ccncc3)CC2)CN1Cc1ccccn1 do in these assays?
Tgondii IFNg: 0

How did Cc1ccsc1CN1CCCC(OCc2cccnc2)C1 (stereo not given) do in these assays?
Tgondii IFNg: 0

What do the screens show for `C[C@H]1[C@@H](O)O[C@@H]2O[C@@]3(C)CC[C@H]4[C@H](C)CC[C@@H]1[C@@]24OO3`?
Tgondii IFNg: -94*

Results for O=C(O)c1cc2ccccc2s1 ?
Tgondii IFNg: -71*

How did O=C(CCc1ccc(-c2ccc(Cl)cc2)[nH]1)N1CCOC(C(F)(F)F)C1 (stereo not given) do in these assays?
Tgondii IFNg: -4

What do the screens show for `COCc1nc(N[C@H]2CCCN(Cc3ccccc3)C2)c2cnn(C)c2n1`?
Tgondii IFNg: -16

How did CCOc1ccc(CC(=O)NCCc2csc(-c3cccc(C)c3)n2)cc1 do in these assays?
Tgondii IFNg: inactive

How did COc1cccc(CNC2=NCCNC23CCN(S(=O)(=O)c2ccc(C)c(C)c2)CC3)c1 do in these assays?
Tgondii IFNg: 10

What do the screens show for `CC(C)(C)C1CCc2[nH]nc(C(=O)Nc3cccc(Cn4cncn4)c3)c2C1` (stereo not given)?
Tgondii IFNg: 0

How did CO[C@H]1CCN(C(=O)c2cc(C3CC3)on2)C[C@@H]1Cc1ccccc1 do in these assays?
Tgondii IFNg: -7

What do the screens show for `Cc1oc(-c2ccc(NC(=O)c3ccc(Cl)cc3)cc2)nc1Cn1cccn1`?
Tgondii IFNg: -85*

How did CN(CC(=O)Nc1cccc(-c2nc3ccccc3s2)c1)C1CCS(=O)(=O)C1 (stereo not given) do in these assays?
Tgondii IFNg: 177

Results for C=CCNC(=O)c1ccc(-c2cnc3ccccc3c2)o1 ?
Tgondii IFNg: -82*

What do the screens show for `CCc1ccc(NC(=O)c2c(O)c3cccnc3n(-c3ccc(F)cc3)c2=O)cc1`?
Tgondii IFNg: 80

What do the screens show for `COc1cccc(NC(=O)Nc2ccc3c(c2)C(=O)N(C)C[C@H](OC)[C@H](C)CN[C@H](C)CO3)c1`?
Tgondii IFNg: 73

Results for Nc1nnc(CC(=O)N2CCCC2)s1 ?
Tgondii IFNg: 30

How did O=C(CN1C(=O)CCc2cc(S(=O)(=O)N3CCCCC3)ccc21)Nc1ccccc1 do in these assays?
Tgondii IFNg: -22

How did CC1=C(C(=O)Nc2ccc(Cl)cc2)C2(CCN(S(C)(=O)=O)CC2)OC1=O do in these assays?
Tgondii IFNg: 21

How did Cc1cc2c(cc1C(=O)N1CCC(O)(CN(C)C)C1)OCCO2 (stereo not given) do in these assays?
Tgondii IFNg: 18

Results for COc1cccc(-c2nc3c(s2)CN(S(=O)(=O)c2cc(C)cc(C)c2)CC3)c1 ?
Tgondii IFNg: -85*

What do the screens show for `C=CC[C@@H]1CC=C[C@@H](C)N1C(=O)c1cc(C)nc(C)n1`?
Tgondii IFNg: -14

How did CCC(=O)Nc1cccc(OCC(=O)N2CCC(Oc3ccc(C)cc3)CC2)c1 do in these assays?
Tgondii IFNg: -19

Results for Cc1csc(-c2[nH]ncc2-c2ccsc2)n1 ?
Tgondii IFNg: -2

How did CCN(CC)c1nc2nonc2nc1Nc1cccc(Br)c1 do in these assays?
Tgondii IFNg: -112*

What do the screens show for `Cc1ccccc1NC(=O)C(=O)NCCc1sc(-c2ccccc2)nc1C`?
Tgondii IFNg: -38

What do the screens show for `CC1CCCN(Cc2nnnn2-c2ccc(Cl)c(Cl)c2)C1` (stereo not given)?
Tgondii IFNg: 9
